Experimental data reported in ChEMBL document CHEMBL3988442, “University of Dundee, Small-Polar-MMV Screening Library” (2021).
For part of these data: Results with a measured potency or affinity are listed apart.

What was measured:
Design in all cases: scale not given: direction of the effect not stated beside the values
[1] = target: Protein translocase subunit SecA (Escherichia coli (strain K12)) (UniProt P10408); experiment: Assay to Identify E. coli SecA ATPase Inhibitors; type: functional; conditions: 30 µM
[2] = target: T1, Ubiquitin-activating enzyme e1, putative (Leishmania donovani (strain BPK282A1)) (UniProt E9BSI1); experiment: Leishmania donovani Ubiquitin Activating Enzyme (LdE1); type: functional; conditions: 30 µM
T1 sequence (whole entry): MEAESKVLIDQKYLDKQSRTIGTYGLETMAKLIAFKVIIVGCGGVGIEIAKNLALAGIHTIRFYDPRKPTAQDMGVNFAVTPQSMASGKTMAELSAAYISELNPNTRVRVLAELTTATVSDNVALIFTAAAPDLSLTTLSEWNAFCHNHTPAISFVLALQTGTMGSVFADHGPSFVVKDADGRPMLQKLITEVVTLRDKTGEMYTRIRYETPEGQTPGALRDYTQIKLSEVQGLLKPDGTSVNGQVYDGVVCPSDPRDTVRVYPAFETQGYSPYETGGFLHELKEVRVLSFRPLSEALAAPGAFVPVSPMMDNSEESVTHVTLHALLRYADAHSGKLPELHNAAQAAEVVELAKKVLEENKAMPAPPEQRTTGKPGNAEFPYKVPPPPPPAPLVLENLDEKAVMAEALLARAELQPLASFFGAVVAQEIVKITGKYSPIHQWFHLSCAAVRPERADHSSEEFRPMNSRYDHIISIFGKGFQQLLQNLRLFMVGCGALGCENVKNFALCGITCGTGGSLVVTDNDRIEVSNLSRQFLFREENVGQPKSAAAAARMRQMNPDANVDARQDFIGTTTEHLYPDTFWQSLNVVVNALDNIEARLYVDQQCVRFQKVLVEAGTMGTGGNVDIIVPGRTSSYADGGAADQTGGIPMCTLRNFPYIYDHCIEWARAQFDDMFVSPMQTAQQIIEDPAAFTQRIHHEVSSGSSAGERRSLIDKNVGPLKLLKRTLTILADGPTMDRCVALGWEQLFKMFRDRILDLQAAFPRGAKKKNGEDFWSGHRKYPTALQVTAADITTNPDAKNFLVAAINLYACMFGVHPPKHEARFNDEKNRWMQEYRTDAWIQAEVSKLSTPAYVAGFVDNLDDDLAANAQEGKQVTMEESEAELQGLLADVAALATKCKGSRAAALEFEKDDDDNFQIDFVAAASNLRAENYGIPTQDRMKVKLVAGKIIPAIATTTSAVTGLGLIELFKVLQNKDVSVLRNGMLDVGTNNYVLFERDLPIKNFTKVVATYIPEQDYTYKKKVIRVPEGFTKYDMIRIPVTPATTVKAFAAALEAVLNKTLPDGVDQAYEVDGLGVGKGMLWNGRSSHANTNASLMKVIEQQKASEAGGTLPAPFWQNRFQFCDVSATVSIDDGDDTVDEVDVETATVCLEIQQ

[3] = target: AMP-activated protein kinase, AMPK (Homo sapiens) (UniProt P54646+O43741+P54619+Q9UGJ0+Q9Y478+Q13131+Q9UGI9); experiment: AMP-dependent Kinase enzyme assay. An in vitro enzyme assay that detects ADP turnover that is directly proportional to AMPK activity. This uses naive AMPK that is activated during the assay with MK-8722; type: functional; conditions: 30 µM
[4] = target: Sialic acid-binding Ig-like lectin 9 (Homo sapiens) (UniProt Q9Y336); experiment: Hs-Siglec9 ALPHAscreen SOP 20170721; conditions: 10 µM
[5] = test system: Trypanosoma cruzi; experiment: Trypanosoma cruzi phosphomannomutase and mannose-1-phosphate guanylyltransferase assay; type: functional; conditions: 10 µM
[6] = target: T2, Arginase-2, mitochondrial (Homo sapiens) (UniProt P78540); experiment: in vitro enzyme assay to detect the production of urea directly proportional to the activity of Arginase II; type: functional; conditions: 33.3 µM; further: in the data most compounds retested in dose-response had high values
T2 sequence (whole entry): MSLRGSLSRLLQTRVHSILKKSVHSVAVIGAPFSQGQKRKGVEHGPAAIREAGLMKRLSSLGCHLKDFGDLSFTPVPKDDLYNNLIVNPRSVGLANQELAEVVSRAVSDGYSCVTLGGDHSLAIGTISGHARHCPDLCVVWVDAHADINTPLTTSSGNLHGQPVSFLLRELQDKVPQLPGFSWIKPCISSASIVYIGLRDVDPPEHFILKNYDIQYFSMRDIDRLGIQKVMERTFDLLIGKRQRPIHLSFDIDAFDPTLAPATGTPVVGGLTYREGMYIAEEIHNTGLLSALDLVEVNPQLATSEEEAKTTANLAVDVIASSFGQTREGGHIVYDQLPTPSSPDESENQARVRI

[7] = target: T3, Proteasome subunit beta (Trypanosoma cruzi) (UniProt O96673); experiment: Trypanosoma cruzi proteasome chymotrypsin-like activity (TcProtChymo) assay.; further: in the data most compounds retested in dose-response had high values; type: functional; conditions: 9.37 µM
T3 sequence (whole entry): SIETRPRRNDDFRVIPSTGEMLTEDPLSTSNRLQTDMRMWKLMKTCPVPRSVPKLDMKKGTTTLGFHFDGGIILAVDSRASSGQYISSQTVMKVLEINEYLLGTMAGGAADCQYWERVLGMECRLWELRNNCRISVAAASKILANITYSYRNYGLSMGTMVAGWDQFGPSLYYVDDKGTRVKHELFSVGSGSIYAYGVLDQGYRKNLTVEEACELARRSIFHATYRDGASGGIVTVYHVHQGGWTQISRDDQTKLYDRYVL

[8] = species on record: Homo sapiens; experiment: To identify inhibition of the IFN signalling (Jak-Stat) pathway via expression of an eGFP reporter gene under the control of an IFN-stimulated response element (ISRE) containing MxA promoter.; type: functional; conditions: 30 µM
[9] = target: T4, Tyrosyl-tRNA synthetase, putative (Trypanosoma cruzi (strain CL Brener)) (UniProt Q4DSP6); experiment: Trypanosoma cruzi tyrosyl tRNA synthetase (TcYRS) _High Tyrosine SOP; type: functional; conditions: 30 µM; further: in the data most compounds retested in dose-response had high values
T4 sequence (whole entry): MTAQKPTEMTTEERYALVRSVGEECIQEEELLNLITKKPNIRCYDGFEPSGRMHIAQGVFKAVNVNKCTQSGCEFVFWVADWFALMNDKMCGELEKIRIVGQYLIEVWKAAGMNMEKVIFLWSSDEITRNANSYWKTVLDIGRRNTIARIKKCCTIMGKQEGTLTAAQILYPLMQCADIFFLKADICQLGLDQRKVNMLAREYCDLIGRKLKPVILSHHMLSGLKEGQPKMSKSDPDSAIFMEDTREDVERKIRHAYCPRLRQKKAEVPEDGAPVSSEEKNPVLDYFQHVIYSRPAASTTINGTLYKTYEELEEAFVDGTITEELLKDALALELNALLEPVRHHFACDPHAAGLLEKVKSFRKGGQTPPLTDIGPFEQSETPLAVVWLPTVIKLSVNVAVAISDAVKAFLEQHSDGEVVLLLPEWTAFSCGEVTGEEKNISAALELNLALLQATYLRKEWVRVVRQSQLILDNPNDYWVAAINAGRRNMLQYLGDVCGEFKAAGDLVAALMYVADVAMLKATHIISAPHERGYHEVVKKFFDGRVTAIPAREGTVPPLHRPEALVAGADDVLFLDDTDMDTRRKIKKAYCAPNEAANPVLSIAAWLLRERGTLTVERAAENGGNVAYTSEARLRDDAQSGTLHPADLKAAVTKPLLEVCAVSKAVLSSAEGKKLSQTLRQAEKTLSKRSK

[10] = target: T4, Tyrosyl-tRNA synthetase, putative (Trypanosoma cruzi (strain CL Brener)); experiment: Trypanosoma cruzi tyrosyl tRNA synthetase (TcYRS) SOP; type: functional; conditions: 30 µM
[11] = target: Chromo domain-containing protein 1 (Saccharomyces cerevisiae (strain ATCC 204508 / S288c) (Baker's yeast)) (UniProt P32657); experiment: ScCHD-1 Enzyme Inhibition Assay; type: functional; conditions: 30 µM; further: in the data most compounds retested in dose-response had high values
Sequence of Chromo domain-containing protein 1 (Saccharomyces cerevisiae (strain ATCC 204508 / S288c) (Baker's yeast)) (P32657 whole entry, the tested form may be a part): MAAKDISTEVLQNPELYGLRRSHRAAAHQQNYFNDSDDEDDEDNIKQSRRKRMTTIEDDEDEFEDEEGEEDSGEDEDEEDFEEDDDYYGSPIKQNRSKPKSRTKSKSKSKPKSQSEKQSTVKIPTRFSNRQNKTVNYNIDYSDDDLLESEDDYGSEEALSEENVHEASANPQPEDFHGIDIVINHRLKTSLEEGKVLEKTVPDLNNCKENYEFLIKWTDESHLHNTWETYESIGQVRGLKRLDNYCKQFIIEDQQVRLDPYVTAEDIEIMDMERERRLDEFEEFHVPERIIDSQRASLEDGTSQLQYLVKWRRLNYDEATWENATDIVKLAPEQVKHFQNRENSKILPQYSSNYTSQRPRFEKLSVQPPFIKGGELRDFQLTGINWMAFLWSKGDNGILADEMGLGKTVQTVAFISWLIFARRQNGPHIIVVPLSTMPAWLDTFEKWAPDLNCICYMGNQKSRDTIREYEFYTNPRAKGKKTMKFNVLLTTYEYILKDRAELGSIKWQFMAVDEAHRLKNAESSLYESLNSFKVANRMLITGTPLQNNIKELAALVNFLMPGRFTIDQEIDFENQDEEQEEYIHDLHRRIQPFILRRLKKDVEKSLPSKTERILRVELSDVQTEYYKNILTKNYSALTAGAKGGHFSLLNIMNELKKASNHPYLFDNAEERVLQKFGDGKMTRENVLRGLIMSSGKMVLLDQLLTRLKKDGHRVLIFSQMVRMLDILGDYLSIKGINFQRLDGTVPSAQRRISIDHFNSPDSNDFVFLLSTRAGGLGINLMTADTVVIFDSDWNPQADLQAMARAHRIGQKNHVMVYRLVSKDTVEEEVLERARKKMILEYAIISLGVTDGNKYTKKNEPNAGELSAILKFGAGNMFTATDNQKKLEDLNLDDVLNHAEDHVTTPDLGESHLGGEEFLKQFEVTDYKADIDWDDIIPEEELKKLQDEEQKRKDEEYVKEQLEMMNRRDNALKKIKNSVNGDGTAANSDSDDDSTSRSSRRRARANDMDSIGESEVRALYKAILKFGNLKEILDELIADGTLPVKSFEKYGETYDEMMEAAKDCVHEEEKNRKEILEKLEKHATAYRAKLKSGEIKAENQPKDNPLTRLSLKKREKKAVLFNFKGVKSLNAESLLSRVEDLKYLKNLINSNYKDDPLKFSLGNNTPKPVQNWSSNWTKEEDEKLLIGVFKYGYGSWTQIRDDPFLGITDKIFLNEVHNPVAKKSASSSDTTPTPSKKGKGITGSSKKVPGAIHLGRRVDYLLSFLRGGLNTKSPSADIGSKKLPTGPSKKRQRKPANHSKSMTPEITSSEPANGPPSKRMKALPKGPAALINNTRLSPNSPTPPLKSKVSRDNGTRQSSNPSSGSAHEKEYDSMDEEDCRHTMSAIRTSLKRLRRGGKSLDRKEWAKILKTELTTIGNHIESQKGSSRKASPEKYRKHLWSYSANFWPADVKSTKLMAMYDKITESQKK

Sequence of Protein translocase subunit SecA (Escherichia coli (strain K12)) (P10408 whole entry): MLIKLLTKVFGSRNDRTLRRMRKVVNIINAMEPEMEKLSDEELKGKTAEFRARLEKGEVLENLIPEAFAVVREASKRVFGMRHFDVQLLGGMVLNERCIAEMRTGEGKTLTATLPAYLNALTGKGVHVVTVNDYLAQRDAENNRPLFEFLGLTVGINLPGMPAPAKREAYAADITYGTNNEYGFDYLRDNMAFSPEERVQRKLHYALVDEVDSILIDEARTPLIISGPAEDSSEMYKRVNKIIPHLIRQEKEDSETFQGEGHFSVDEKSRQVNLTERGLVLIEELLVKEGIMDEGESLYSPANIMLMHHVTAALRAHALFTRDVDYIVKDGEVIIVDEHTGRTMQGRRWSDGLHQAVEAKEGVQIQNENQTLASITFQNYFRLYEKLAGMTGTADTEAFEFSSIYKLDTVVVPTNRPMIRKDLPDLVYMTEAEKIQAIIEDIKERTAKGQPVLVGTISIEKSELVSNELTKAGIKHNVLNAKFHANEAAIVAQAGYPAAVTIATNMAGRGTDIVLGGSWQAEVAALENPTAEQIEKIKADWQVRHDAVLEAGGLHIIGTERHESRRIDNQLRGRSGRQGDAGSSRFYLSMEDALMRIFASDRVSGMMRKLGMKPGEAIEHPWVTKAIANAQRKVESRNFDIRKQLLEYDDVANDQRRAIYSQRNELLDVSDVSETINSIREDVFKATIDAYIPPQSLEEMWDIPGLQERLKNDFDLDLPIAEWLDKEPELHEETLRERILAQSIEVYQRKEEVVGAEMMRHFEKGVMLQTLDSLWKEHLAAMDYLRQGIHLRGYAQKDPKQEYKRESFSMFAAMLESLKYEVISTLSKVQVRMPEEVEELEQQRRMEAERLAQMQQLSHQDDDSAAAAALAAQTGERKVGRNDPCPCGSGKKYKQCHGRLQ
Sequence of Sialic acid-binding Ig-like lectin 9 (Homo sapiens) (Q9Y336 whole entry): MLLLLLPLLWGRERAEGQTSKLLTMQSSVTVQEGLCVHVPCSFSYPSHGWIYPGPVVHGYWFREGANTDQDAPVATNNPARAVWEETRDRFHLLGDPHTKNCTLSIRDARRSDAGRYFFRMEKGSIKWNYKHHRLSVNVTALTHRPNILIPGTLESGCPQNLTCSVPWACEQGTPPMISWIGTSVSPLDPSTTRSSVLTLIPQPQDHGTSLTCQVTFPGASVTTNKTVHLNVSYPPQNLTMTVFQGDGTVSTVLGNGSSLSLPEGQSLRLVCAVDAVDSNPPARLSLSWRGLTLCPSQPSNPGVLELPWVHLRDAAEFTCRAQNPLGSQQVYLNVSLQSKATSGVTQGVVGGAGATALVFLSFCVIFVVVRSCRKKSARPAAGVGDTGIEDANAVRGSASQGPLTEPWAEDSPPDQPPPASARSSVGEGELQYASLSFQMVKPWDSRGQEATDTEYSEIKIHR

| Structure (SMILES) | Percent Effect [1] | Percent Effect [2] | Percent Effect [3] | Percent Effect [4] | Percent Effect [5] | Percent Effect [6] | Percent Effect [7] | Percent Effect [8] | Percent Effect [9] | Percent Effect [10] | Percent Effect [11] |
| --- | --- | --- | --- | --- | --- | --- | --- | --- | --- | --- | --- |
| O=C(c1cnccn1)N1CCc2ncnc(-c3cccnc3)c2CC1 | -5.31% | 2.67% | -1.38% | -1.29% | 0.386% | -43.5% | 6.33% | -9.47% | 0% | 5% | -3.12% |
| CNC(=O)c1cc2c(nc1N(C)C)CCN(S(=O)(=O)C1CC1)CC2 | -2.36% | 10.4% | -2.46% | -6.22% | -10.8% | 9.68% | 8.7% | 0.586% | -3.17% | -3.85% | -7.64% |
| CCN(CC)C(=O)c1cc(C2CCCN2C)ccn1 (stereo unspecified) | -5.39% | 23% | -2.48% | -2.94% | 0.988% | -2.55% | 15.4% | -5.61% | 5.38% | 11.7% | -12.8% |
| O=C(c1ccccc1-c1ccccc1)N1CCOC2(CNCCOC2)C1 (stereo unspecified) | -2.01% | 8.11% | -0.846% | 7.99% | 0% | 4.76% | 17.9% | 1.86% | 5.82% | 14.6% | -1.37% |
| CS(=O)(=O)NC[C@]12COC[C@H]1CN(C(=O)c1ccccc1)C2 | -1.33% | -52% | -0.526% | 9.67% | -4.63% | 0.645% | -1.22% | 11.1% | -79.4% | -147% | -6.34% |
| COc1ccccc1C(=O)NC(CC(=O)O)c1cccs1 (stereo unspecified) | -3.27% | 13.9% | 0.385% | 5.67% | -1.33% | 2.8% | 20.2% | -5.53% | 5.21% | 12.7% | -19.2% |
| c1cnn(CCNCc2nnc(C3CC3)o2)c1 | -2.66% | 27.9% | -5.53% | -12.3% | 1.42% | -2.66% | 9.91% | 11.1% | 7.39% | 24.1% | -13.5% |
| CC(=O)Nc1nc(C2CCN(CC(N)=O)CC2)cs1 | -1.36% | -6.76% | 6.42% | 5.54% | -4.35% | 3.48% | -3.9% | 5.69% | 0% | -3.9% | 11% |
| COc1ccnc(N2CCN(C(=O)Cc3ccc(C)s3)CC2)n1 | -2.28% | -2.6% | 5.06% | 8.15% | 2.84% | -0.632% | 13.8% | -7.95% | 9.52% | 25.9% | -9.7% |
| Cc1ncc(-c2nc3cc(S(=O)(=O)N4CCCC4)ccc3n2C)cn1 | -5.62% | 5.48% | 12.1% | -7.83% | 0% | 6.36% | 2.13% | 14.1% | 6.45% | 15% | -1.23% |
| CC(C)N(C)Cc1cn2c(n1)CN(Cc1ccsc1)CC2 | 5.48% | 11% | 1.28% | 6.24% | -5.56% | -3.19% | 9.33% | 18.4% | 7.29% | 8.64% | 2.73% |
| N#Cc1ccnc(N2CCN(C(=O)NC3CCS(=O)(=O)C3)CC2)c1 (stereo unspecified) | -2.8% | 16.2% | -36.1% | 7.69% | -0.464% | -0.185% | 9.87% | 14.6% | 7.92% | 23.2% | -5.46% |
| Cc1noc(CCCC(=O)NC(C)c2ccccn2)n1 (stereo unspecified) | -1.78% | 18.4% | -1.11% | 2.7% | 3.01% | 2.68% | 6.52% | 3.32% | 10.3% | 21.9% | -13.2% |
| CSc1sc(NC(=O)Cc2c(C)nc(C)[nH]c2=O)nc1C | -6.26% | 7.89% | -7.94% | 7.61% | 5.83% | -2.68% | 6.18% | 7.45% | 7.35% | 12.2% | -12.2% |
| c1coc(-c2nnc(CN3CCOC(Cn4cccn4)C3)o2)c1 (stereo unspecified) | -5.27% | 7.59% | -2.15% | 1.36% | 6.89% | 0.76% | 11.6% | 8.37% | 5.42% | 13.9% | -6.49% |
| N#Cc1c(F)cccc1N1CCC(NS(=O)(=O)c2cccs2)CC1 | 0.0864% | -11% | 24.6% | -2.85% | -9.6% | -0.455% | 14% | 34.2% | -15.1% | -20% | -4.33% |
| CCn1cc(CN2CCCN(C(=O)CCc3ccncc3)CC2)cn1 | -3.49% | 26% | -14.6% | 4.57% | 1.87% | -0.712% | 5.91% | 23.6% | 8.74% | 14.6% | -7.66% |
| Cn1cc(C2CC(=O)NC23CCN(c2ncc(F)cn2)CC3)cn1 (stereo unspecified) | 0.954% | 16% | 3.9% | 5.28% | -4.25% | -16.3% | 3.08% | 16.6% | 1.04% | 17.5% | -4.13% |
| Cc1c(C2CCCN(C(=O)C3CC3)C2)n2c(nc1=O)CCC2 (stereo unspecified) | -7.83% | 23% | 2.41% | -4.63% | -0.593% | 0.232% | 15.4% | 3.94% | 4.3% | 11.7% | -11% |
| O=C(CC1CCCC1)N1CCCC(c2n[nH]c3nccnc23)C1 (stereo unspecified) | -2.49% | 6.76% | 20.4% | 3.58% | -2.17% | 7.66% | 11.2% | 13.3% | 3.23% | 16.9% | -9.36% |
| Cn1nc(C2CCCN(C(=O)CO)C2)cc1O (stereo unspecified) | -4.16% | -6.76% | -113% | -1.22% | -3.75% | -0.232% | 1.4% | -6.44% | -6.45% | -9.09% | -2.64% |
